Data from PubChem BioAssay AID1159580 (chemical genetic matrix, 2015).
Values joined by “and” are separate entries in the source; they are usually repeats but may differ in a detail not shown here. Equal entries are not always repeated. About 2,000 (36%) of roughly 5,500 compounds were called active. About 18% were inconclusive and are not listed. Cut-off read from the data, not from the text of the source: active = normalized growth mostly below about 0.91 (no sharp cut-off); inconclusive = no clear call, values can overlap the other calls; inactive = mostly above about 0.92. The list shows a part of the results.

Test: chemical genetic growth profiling, strain panel (AID 1159580);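 note: tested at 20 µM; growth read once vehicle control cultures reached saturation at 30 °C; 1 = growth at the plate median or of vehicle wells; lower values mean less growth of the strain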
Details: S. cerevisiae deletion strains, growth OD

Measured: normalized growth

CO[C@@]1(NC(=O)C(C(=O)O)c2ccc(O)cc2)C(=O)N2C(C(=O)O)=C(CSc3nnnn3C)CO[C@@H]21 (stereo partly specified)
inactive: locus YAL013W, strain DEP1, hits give low values 1.01 | locus YAL021C, strain ccr4, hits give low values 0.993 | locus YAL026C, strain drs2, hits give low values 1 | locus YAL030W, strain snc1, hits give low values 0.982 | locus YBL061C, strain skt5, hits give low values 0.979 | locus YBR021W, strain FUR4, hits give low values 0.998 | locus YBR023C, strain chs3, hits give low values 0.994 | locus YBR171W, strain sec66, hits give low values 0.984 | locus YBR229C, strain ROT2, hits give low values 1 | locus YBR231C, strain swc5, hits give low values 0.956 | locus YBR279W, strain paf1, hits give low values 0.995 | locus YCL011C, strain gbp2, hits give low values 0.955 | locus YCL016C, strain dcc1, hits give low values 0.955 | locus YCL029C, strain bik1, hits give low values 1.03 | locus YCL061C, strain MRC1, hits give low values 1 | locus YCL069W, strain vba3, hits give low values 0.991 | locus YCR088W, strain abp1, hits give low values 0.984 | locus YDL005C, strain med2, hits give low values 0.991 | locus YDL035C, strain GPR1, hits give low values 0.999 | locus YDL040C, strain nat1, hits give low values 0.989 | locus YDL074C, strain BRE1, hits give low values 1.03 | locus YDL101C, strain DUN1, hits give low values 1.01 | locus YDL134C, strain PPH21, hits give low values 1 | locus YDL185W, strain tfp1, hits give low values 1.03 | locus YDL192W, strain arf1, hits give low values 1.02 | locus YDR001C, strain nth1, hits give low values 0.977 | locus YDR069C, strain doa4, hits give low values 1.01 | locus YDR101C, strain arx1, hits give low values 1.01 | locus YDR137W, strain rgp1, hits give low values 0.98 | locus YDR150W, strain NUM1, hits give low values 1.02 | locus YDR159W, strain sac3, hits give low values 1.01 | locus YDR162C, strain NBP2, hits give low values 1 | locus YDR195W, strain ref2 1 | locus YDR297W, strain sur2, hits give low values 0.971 | locus YDR318W, strain mcm21, hits give low values 1.02 | locus YDR334W, strain swr1, hits give low values 0.942 | locus YDR335W, strain msn5, hits give low values 0.981 | locus YDR388W, hits give low values 1.02 | locus YDR392W, strain spt3, hits give low values 0.909 | locus YDR502C, strain sam2, hits give low values 1.01 | locus YEL003W, strain gim4, hits give low values 0.99 | locus YEL037C, strain rad23, hits give low values 0.988 | locus YEL061C, strain CIN8 (second series), hits give low values 0.982 | locus YEL061C, strain CIN8, hits give low values 1.01 | locus YER015W, strain faa2, hits give low values 0.982 | locus YER016W, strain bim1, hits give low values 1 | locus YER110C, hits give low values 1.02 | locus YER111C, strain swi4, hits give low values 0.983 | locus YER155C, strain BEM2 (second series), hits give low values 0.993 | locus YER155C, strain BEM2, hits give low values 1.01 | locus YER167W, strain BCK2, hits give low values 1 | locus YFR010W, strain ubp6, hits give low values 0.996 | locus YGL078C, strain dbp3, hits give low values 0.998 | locus YGL086W, strain mad1, hits give low values 1.01 | locus YGL167C, strain pmr1, hits give low values 0.987 | locus YGL173C, strain kem1, hits give low values 0.992 | locus YGL227W, strain vid30, hits give low values 0.99 | locus YGL240W, strain doc1, hits give low values 0.987 | locus YGL248W, strain PDE1, hits give low values 1.01 | locus YGL253W, strain hxk2, hits give low values 0.996 | locus YGR078C, strain PAC10, hits give low values 1.02 | locus YGR135W, strain pre9, hits give low values 1 | locus YGR229C, strain SMI1, hits give low values 1 | locus YGR252W, strain gcn5, hits give low values 0.93 | locus YHR013C, strain ard1, hits give low values 0.962 | locus YHR027C, strain rpn1, hits give low values 0.964 | locus YHR030C, strain SLT2, hits give low values 1.01 and 0.97 | locus YHR079C, strain IRE1 (second series), hits give low values 1.02 | locus YHR079C, strain IRE1, hits give low values 0.99 | locus YHR094C, strain hxt1, hits give low values 1.02 | locus YHR129C, strain ARP1, hits give low values 1 | locus YHR142W, strain chs7, hits give low values 0.974 | locus YHR200W, strain rpn10, hits give low values 1.02 | locus YIL066C, strain RNR3, hits give low values 1.02 | locus YIL073C, strain SPO22, hits give low values 1.04 | locus YIL125W, strain kgd1, hits give low values 1.01 | locus YIR030C, strain dcg1, hits give low values 1.02 | locus YJL092W, strain hpr5, hits give low values 0.983 | locus YJL095W, strain BCK1 (second series), hits give low values 0.982 | locus YJL095W, strain BCK1, hits give low values 1.01 | locus YJL115W, strain asf1, hits give low values 0.96 | locus YJL129C, strain trk1, hits give low values 0.999 | locus YJL134W, strain LCB3, hits give low values 1 | locus YJL154C, strain vps35, hits give low values 0.975 | locus YJL164C, strain tpk1, hits give low values 0.989 | locus YJL166W, strain qcr8, hits give low values 0.951 | locus YJL168C, strain set2, hits give low values 1.02 | locus YJL187C, strain SWE1 (second series), hits give low values 1.02 | locus YJL187C, strain SWE1, hits give low values 0.986 | locus YJR043C, strain POL32, hits give low values 1.01 | locus YJR066W, strain TOR1, hits give low values 0.918
